Only a selection was taken, and hits are over-represented in it overall.
Dicer processing: inhibitors of human Dicer processing of pre-microRNA; Q9UPY3; cat-ELCCA pre-miR-21 Dicer processing, chemiluminescence; stronger effect = higher value; z-score at 25 µM; hit rate 6% among 47,000; in the data active = z-score above about 3, passing the limit was not always enough;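 also: higher signal means more uncleaved substrate so more Dicer inhibition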
Large screens that a line does not name were inactive.

Cn1c(-c2ccc(F)cc2)cnc1NCc1cc(Cl)ccc1O	Dicer processing 5.6
O=C(O)CSc1nc2ccccc2n1Cc1ccccc1	none
COC(=O)c1sc(SC)c2c1CC(C)(C)C/C2=N/O	none
CCOc1cc(CNc2ncc(-c3ccc(Br)cc3)n2C)ccc1O	Dicer processing 3.4
Cn1nccc1NS(=O)(=O)c1ccc(C(C)(C)C)cc1	none
O=C1c2ccccc2-c2c1cnc1c(-c3ccccc3)cnn21	none
CS(=O)(=O)n1ccc(-c2cccc([N+](=O)[O-])c2)n1	none
Cc1[nH]n(-c2nc3ccccc3[nH]2)c(=O)c1C1OC(=O)c2ccccc21 (stereo not drawn)	Dicer processing 3.79
O=C(CO/N=C/c1c(Cl)cccc1Cl)NNC(=O)c1cccc(Cl)c1	none
O=C1CC(NCCc2c[nH]c3ccccc23)C(=O)N1c1ccccc1 (stereo not drawn)	none
Cc1cc(Br)c(NC(=O)c2ccccc2Cl)c(Br)c1	none
Cc1onc(-c2c(Cl)cccc2Cl)c1NC(=O)NNc1ccccn1	none
COc1c(C(C)=O)c(O)c(OC)c2occc12	none
Fc1ccc(-c2nnc3ccc4ccccc4n23)cc1	none
Cc1cc(C)c(C#N)c(Nc2ccc(F)cc2)n1	none
CC(=O)c1sc2nsc(SCCN3CCOCC3)c2c1N	none
O=C1c2cccc3c(Sc4ccccc4)ccc(c23)C(=O)N1NCCO	Dicer processing 3.2
Cc1cccc(Cl)c1NC(=O)N1CCCN(c2ncccc2C(F)(F)F)CC1	none
CCOc1ccccc1C1Nc2ccccc2NC2=C1C(=O)CC(C)(C)C2 (stereo not drawn)	none
Cc1ccc(-c2n[nH]c(=S)o2)cc1	Dicer processing 4.8
O=C1c2ccccc2NC(c2ccccc2O)N1c1ccc(F)cc1 (stereo not drawn)	none
Cc1ccc([N+](=O)[O-])c(-c2nc3ccccc3c(=O)o2)c1	none
COc1c(-c2ccccc2)oc2ccccc2c1=O	none
CC(=O)Nc1cc2cc(NC(=O)C(Cl)(Cl)Cl)ccc2oc1=O	none
Cc1nc2nc(C)n(-c3ccccc3)c2s1	none
C=CCN1C(=O)C(O)(CC(=O)c2ccc(OC)cc2OC)c2cc(Br)ccc21 (stereo not drawn)	none
CN1C(=O)c2cccc3c(S(=O)(=O)NCC(=O)O)ccc1c23	Dicer processing 3.08
Cc1ccc2c(=O)c(C(=O)c3ccccc3C)coc2c1	none
O=C(c1cnn2c(C(F)F)cc(-c3ccccc3)nc12)N1CCc2ccccc2C1	none
O=c1c2ccccc2oc2cc(O)ccc12	none
CN(C)c1ccc(C2CC(=O)C3=C(C2)Nc2ccccc2NC3c2ccccc2)cc1 (stereo not drawn)	Dicer processing 4.8
O=C(c1cccnc1)N(c1ccc2oc(=O)sc2c1)S(=O)(=O)c1ccc(Br)cc1	Dicer processing 11
CC1=C(C(=O)OC(C)C)C(c2ccccc2)n2c(nc3ccccc32)N1 (stereo not drawn)	none
CSc1ssc(=Nc2ccc(F)c(F)c2)c1-c1ccccc1	Dicer processing 3.6
CC(C)(C)OC(=O)N1CCC(C(=O)O)CC1	none
COC(=O)C1=C(C)NC2=C(C(=O)CC(c3cccs3)C2)C1c1ccc(F)c(F)c1 (stereo not drawn)	none
CN1c2ccccc2C(C)(C)C12C=Cc1cc(O)ccc1O2 (stereo not drawn)	Dicer processing 15
Cc1nc2ccc(Br)cc2c(-c2ccccc2)c1C(=O)O	none
CN(C)CCCSC(=N)N	none
COC(=O)C1=C(C)NC2=C(C(=O)CCC2)C1c1sc2ccccc2c1C (stereo not drawn)	none
Cc1nnc(N2C(=O)C(=O)/C(=C(/O)c3ccccc3)C2c2ccccc2)s1 (stereo not drawn)	none
CCOC(=O)C(CC)Sc1n[nH]c(=O)[nH]c1=O (stereo not drawn)	none
Cc1ccnc(NS(=O)(=O)c2ccc(Br)cc2)c1	none
CCOc1nc(-c2ccc(OC)cc2)ccc1-c1noc(-c2cccnc2)n1	none
Cc1ccc(/C(O)=C2/C(=O)C(=O)N(c3ccc(O)cc3)C2c2ccc(C)cc2)cc1 (stereo not drawn)	none
CCOC(=O)c1cc(C(C)(C)C)n(-c2ccc(N3CCOCC3)cc2)c1C	none
c1cnc(N2CCN(Cc3ccc4c(c3)OCO4)CC2)nc1	none
CCN(CC)c1ccc(Nc2nc(-c3ccccn3)cs2)cc1	none
CC(=O)Oc1ccc2c(c1)CCC1C3CCC(OC(C)=O)C3(C)C[C@](C)(O)C21 (stereo partly drawn)	none
CN(C)S(=O)(=O)n1nc(/C=C/c2ccccc2Cl)nc1-c1ccccc1O	Dicer processing 8.1
c1ccc(-c2csc3ncnc(N4CCN(Cc5ccc6c(c5)OCO6)CC4)c23)cc1	Dicer processing 4.65
COc1cccc(-c2nnc(SCc3cccc(Cl)c3)o2)c1	none
O=C(Nc1nc2ccccc2c(=O)s1)c1ccccc1	none
Cc1ccc(C2C3=C(Nc4[nH]c(=O)[nH]c(=O)c42)c2ccccc2C3=O)cc1 (stereo not drawn)	none
CCC(=O)OCC(=O)C1(OC(=O)CC)[C@H](C)C[C@H]2[C@H]3[C@H]([C@@H](O)C[C@@]21C)[C@@]1(C)C=CC(=O)C=C1C[C@H]3Cl (stereo partly drawn)	none
CSc1c(C#N)c(-c2cc(C(C)(C)C)oc2C)nn1-c1ccc(F)cc1	none
Oc1ccc2ccccc2c1N=Nc1cccc(Cl)c1	none
O=C1CC(C(=O)Nc2cccc(Cl)c2)n2c(nc3ccccc32)N1 (stereo not drawn)	none
Cc1ccc2oc(-c3ccc(N)cc3O)nc2c1	none
CN(C)c1ccc(-c2nc3n(n2)C(c2ccc(Cl)cc2)C2=C(CC(C)(C)CC2=O)N3)cc1 (stereo not drawn)	Dicer processing 3.58
COc1ccc(C2NC(c3ccc(OC)cc3)C(C)C(=O)C2C)cc1 (stereo not drawn)	none
C=CCOc1ccc(/C(O)=C2/C(=O)C(=O)N(CCOC)C23C(=O)N(CC)c2ccccc23)cc1 (stereo not drawn)	none
CC(=O)Nc1ccc(N(CN2C(=O)CCC2=O)CN2C(=O)CCC2=O)cc1	none
CCCCc1ncc(/C=C(\Cc2cccs2)C(=O)O)n1Cc1ccc(C(=O)O)cc1	none
O=C(O)C1C2C=CC3(CN(C4CCCC4)C(=O)C13)O2 (stereo not drawn)	none
C=CCn1c(=O)c2c(nc(-c3ccc(S(=O)(=O)O)cc3)n2C)n(C)c1=O	none
O=c1c(Cc2ccc(Cl)cc2Cl)c(-c2ccccc2)sc2ccccc12	none
CC(C)(C)c1ccc(-c2[nH]nc(NS(=O)(=O)c3ccccc3)c2Br)cc1	none
O=C1C2C3c4ccccc4C(C(=O)O)(c4ccccc43)C2C(=O)N1c1cccc(Cl)c1 (stereo not drawn)	none
CSc1nnc(SCCS(=O)(=O)c2ccc(Cl)cc2)s1	none
CCOC(=O)N1CCN(S(C)(=O)=O)CC1	Dicer processing 3.5
Cc1ccc(CNc2ncc(-c3ccc(F)cc3)n2C)cc1	none
Cc1ccc(S(=O)(=O)N2CCN(C)CC2)cc1-c1nnc2c3ccccc3c(C)nn12	none
Cc1ccc(Cc2c(C)nc(N3CCCC3)[nH]c2=O)cc1	none
CCCCSC1=C(C#N)C(=O)NCS1	Dicer processing 5.7
O=C(/C=C/c1ccccc1)NC(=S)NNC(=O)Cn1nnc(N2CCCCC2)n1	none
C=CCc1ccccc1OCC(O)CN1CCN(c2ccccc2)CC1 (stereo not drawn)	none
COc1ccc(C2Nc3ccccc3-c3cc(C)nn32)cc1OC (stereo not drawn)	none
Cc1nn(-c2ccccc2)c2oc(=O)cc(-c3ccc([N+](=O)[O-])cc3)c12	none
O=C(CSc1nc2ccccc2s1)N1CCc2ccccc21	none
O=C(Oc1ccc2c(=O)c(Oc3ccccc3Br)coc2c1)N1CCOCC1	none
COc1cccc(-c2nnc(SCc3ccc(Br)cc3)o2)c1	none
O=c1c2ccccc2c(-c2cc(C(F)(F)F)cc(C(F)(F)F)c2)nn1CCO	none
Cc1cc(N2CCN(CCO)CC2)n2c(nc3ccccc32)c1C#N	Dicer processing 5.3
CSc1nsc(SCC(=O)N2CCCc3ccccc32)n1	none
CSc1ccc(CN2CCN(S(=O)(=O)c3ccc(Cl)cc3)CC2)cc1	Dicer processing 3.45
N=c1scc(-c2ccc(Cl)cc2)n1-c1ccc(Cl)c(Cl)c1	none
Cc1noc(C)c1-c1nc(CN2C(=O)c3ccccc3S2(=O)=O)no1	none
CN(C)c1ccc(C2NC(=O)c3c(sc4c3CCC(C(C)(C)C)C4)N2)cc1 (stereo not drawn)	none
N#C/C(=C\c1ccc(C(F)(F)F)cc1Cl)S(=O)(=O)c1ccccn1	none
